Measurements reported in article PMC9838217, “Structure of SALL4 zinc finger domain reveals link between AT-rich DNA binding and Okihiro syndrome”.
Residue numbers refer to the chain shown, from its start.

Molecular target: T1, SALL4 ZFC4 WT (HT-SELEX) (Mus musculus, UniProt Q8BX22 870-940)
T1 sequence: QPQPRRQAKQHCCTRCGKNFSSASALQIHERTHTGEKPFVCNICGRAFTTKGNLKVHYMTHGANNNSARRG
Test: HT-SELEX; high values mean tight binding
Conditions: protein: recombinant; vector His6-GST; dsDNA, one strand shown
In short: (§1)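 Purified recombinant mouse SALL4 zinc finger cluster 4 (residues 870–940, 1 µg) was incubated with library DNA (1.5 µg first cycle, 200 ng later) in 100 µl of 10 mM Tris–HCl pH 7.5, 50 mM NaCl, poly(dI-dC) and DTT for 10 min at room temperature, with Ni2+ bead capture and reselection for up to 6 cycles in triplicate. MiSeq reads were scanned for 6-mers. Binding signal is each canonical k-mer's read fraction as fold change relative to the initial random library.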

Going from AGGGTC to CTTAGC, the binding signal rises from 0.434 ± 0.029 fold-change vs cycle 0 to 0.73 ± 0.019 fold-change vs cycle 0.

First: AAGAAA
Second: TCACGA
The binding signal of the first is higher: 2.03 ± 0.13 fold-change vs cycle 0 for the first, 0.737 ± 0.0222 fold-change vs cycle 0 for the second.

Going from CAGTTC to CCATAG, the binding signal rises from 0.794 ± 0.00773 fold-change vs cycle 0 to 0.841 ± 0.0326 fold-change vs cycle 0.

First: TATCCA
Second: AGGCAT
The binding signal of the first is higher: 1.41 ± 0.0597 fold-change vs cycle 0 for the first, 0.627 ± 0.0329 fold-change vs cycle 0 for the second.

Going from CTCATC to GGGAAC, the binding signal falls from 0.898 ± 0.0192 fold-change vs cycle 0 to 0.517 ± 0.0146 fold-change vs cycle 0.

GTATCA and AACATC are within error of each other in binding signal: 1.39 ± 0.0637 fold-change vs cycle 0 for the first, 1.26 ± 0.068 fold-change vs cycle 0 for the second.

First: ATCAGG
Second: AGGTCA
The binding signal of the first is higher: 0.876 ± 0.0408 fold-change vs cycle 0 for the first, 0.772 ± 0.0359 fold-change vs cycle 0 for the second.

ACCTGC and CCGTAG are within error of each other in binding signal: 0.368 ± 0.0272 fold-change vs cycle 0 for the first, 0.35 ± 0.01 fold-change vs cycle 0 for the second.

Going from AGAGAG to CGTAAA, the binding signal rises from 0.922 ± 0.0426 fold-change vs cycle 0 to 1 ± 0.0348 fold-change vs cycle 0.

Compared with TGGACA, ACGACA is lower in binding signal: 0.662 ± 0.0418 fold-change vs cycle 0 for the first, 0.543 ± 0.0412 fold-change vs cycle 0 for the second.

Going from TCAGAA to TCTAAA, the binding signal rises from 1.27 ± 0.0471 fold-change vs cycle 0 to 1.79 ± 0.0986 fold-change vs cycle 0.

First: TGTACA
Second: AAAATT
The binding signal of the first is lower: 1.21 ± 0.0321 fold-change vs cycle 0 for the first, 3.32 ± 0.292 fold-change vs cycle 0 for the second.

First: GCAGGA
Second: ACTACG
The binding signal of the first is lower: 0.338 ± 0.0276 fold-change vs cycle 0 for the first, 0.659 ± 0.026 fold-change vs cycle 0 for the second.

First: AAGATC
Second: CCATAA
The binding signal of the first is lower: 1.25 ± 0.0866 fold-change vs cycle 0 for the first, 1.51 ± 0.0387 fold-change vs cycle 0 for the second.

First: CGAACA
Second: AGTTTC
The binding signal of the first is lower: 0.588 ± 0.0204 fold-change vs cycle 0 for the first, 1.25 ± 0.0447 fold-change vs cycle 0 for the second.

CAATGA and CTCTAA are within error of each other in binding signal: 1.32 ± 0.056 fold-change vs cycle 0 for the first, 1.25 ± 0.0589 fold-change vs cycle 0 for the second.

Compared with GCAAGA, ACAATA is higher in binding signal: 0.671 ± 0.0141 fold-change vs cycle 0 for the first, 2.09 ± 0.146 fold-change vs cycle 0 for the second.

Going from AGCACT to ATGAGA, the binding signal rises from 0.65 ± 0.0278 fold-change vs cycle 0 to 1.52 ± 0.0648 fold-change vs cycle 0.

First: TAATGA
Second: TCCACA
The binding signal of the first is higher: 2.15 ± 0.16 fold-change vs cycle 0 for the first, 0.698 ± 0.0439 fold-change vs cycle 0 for the second.

First: CCATTA
Second: ACCTGA
The binding signal of the first is higher: 1.33 ± 0.0471 fold-change vs cycle 0 for the first, 0.842 ± 0.0331 fold-change vs cycle 0 for the second.

Molecular target: T2, SALL4 ZFC4 R900W (HT-SELEX) (Mus musculus, UniProt Q8BX22 870-940, R900W)
T2 sequence: T1 sequence with R31W
Test: HT-SELEX; high values mean tight binding
Conditions: protein: recombinant; vector His6-GST; dsDNA, one strand shown
In short: as §1

Going from AGGGTC to CTTAGC, the binding signal rises from 0.524 ± 0.0447 fold-change vs cycle 0 to 0.843 ± 0.0192 fold-change vs cycle 0.

First: AAGAAA
Second: TCACGA
The binding signal of the first is higher: 2.08 ± 0.193 fold-change vs cycle 0 for the first, 0.841 ± 0.0178 fold-change vs cycle 0 for the second.

CAGTTC and CCATAG are within error of each other in binding signal: 0.912 ± 0.0408 fold-change vs cycle 0 for the first, 0.91 ± 0.0505 fold-change vs cycle 0 for the second.

Compared with TATCCA, AGGCAT is lower in binding signal: 1.44 ± 0.0638 fold-change vs cycle 0 for the first, 0.715 ± 0.0142 fold-change vs cycle 0 for the second.

First: CTCATC
Second: GGGAAC
The binding signal of the first is higher: 1.04 ± 0.0368 fold-change vs cycle 0 for the first, 0.591 ± 0.0347 fold-change vs cycle 0 for the second.

GTATCA and AACATC are within error of each other in binding signal: 1.4 ± 0.0395 fold-change vs cycle 0 for the first, 1.37 ± 0.098 fold-change vs cycle 0 for the second.

Going from ATCAGG to AGGTCA, the binding signal falls from 0.991 ± 0.0415 fold-change vs cycle 0 to 0.893 ± 0.023 fold-change vs cycle 0.

Compared with ACCTGC, CCGTAG is higher in binding signal: 0.391 ± 0.01 fold-change vs cycle 0 for the first, 0.427 ± 0.0139 fold-change vs cycle 0 for the second.

AGAGAG and CGTAAA are within error of each other in binding signal: 1.09 ± 0.0215 fold-change vs cycle 0 for the first, 1.08 ± 0.0147 fold-change vs cycle 0 for the second.

Compared with TGGACA, ACGACA is lower in binding signal: 0.761 ± 0.0205 fold-change vs cycle 0 for the first, 0.639 ± 0.0243 fold-change vs cycle 0 for the second.

First: TCAGAA
Second: TCTAAA
The binding signal of the first is lower: 1.37 ± 0.0562 fold-change vs cycle 0 for the first, 1.85 ± 0.144 fold-change vs cycle 0 for the second.

Going from TGTACA to AAAATT, the binding signal rises from 1.32 ± 0.00394 fold-change vs cycle 0 to 2.14 ± 0.119 fold-change vs cycle 0.

Compared with GCAGGA, ACTACG is higher in binding signal: 0.413 ± 0.0223 fold-change vs cycle 0 for the first, 0.728 ± 0.025 fold-change vs cycle 0 for the second.

AAGATC and CCATAA are within error of each other in binding signal: 1.42 ± 0.0452 fold-change vs cycle 0 for the first, 1.36 ± 0.0383 fold-change vs cycle 0 for the second.

First: CGAACA
Second: AGTTTC
The binding signal of the first is lower: 0.694 ± 0.0214 fold-change vs cycle 0 for the first, 1.33 ± 0.0345 fold-change vs cycle 0 for the second.

CAATGA and CTCTAA are within error of each other in binding signal: 1.47 ± 0.0677 fold-change vs cycle 0 for the first, 1.39 ± 0.103 fold-change vs cycle 0 for the second.

Going from GCAAGA to ACAATA, the binding signal rises from 0.766 ± 0.0335 fold-change vs cycle 0 to 1.92 ± 0.0865 fold-change vs cycle 0.

Compared with AGCACT, ATGAGA is higher in binding signal: 0.746 ± 0.0409 fold-change vs cycle 0 for the first, 1.6 ± 0.0511 fold-change vs cycle 0 for the second.

Going from TAATGA to TCCACA, the binding signal falls from 2.16 ± 0.14 fold-change vs cycle 0 to 0.806 ± 0.0256 fold-change vs cycle 0.

Compared with CCATTA, ACCTGA is lower in binding signal: 1.4 ± 0.0728 fold-change vs cycle 0 for the first, 1 ± 0.047 fold-change vs cycle 0 for the second.

Molecular target: T3, SALL4 ZFC4 G921D (HT-SELEX) (Mus musculus, UniProt Q8BX22 870-940, G921D)
T3 sequence: T1 sequence with G52D
Test: HT-SELEX; high values mean tight binding
Conditions: protein: recombinant; vector His6-GST; dsDNA, one strand shown
In short: as §1

Compared with AGGGTC, CTTAGC is higher in binding signal: 0.649 ± 0.0851 fold-change vs cycle 0 for the first, 0.8905 ± 0.00272 fold-change vs cycle 0 for the second.

Going from AAGAAA to TCACGA, the binding signal falls from 1.78 ± 0.233 fold-change vs cycle 0 to 0.889 ± 0.0148 fold-change vs cycle 0.

CAGTTC and CCATAG are within error of each other in binding signal: 0.935 ± 0.0458 fold-change vs cycle 0 for the first, 0.94 ± 0.039 fold-change vs cycle 0 for the second.

First: TATCCA
Second: AGGCAT
The binding signal of the first is higher: 1.34 ± 0.0962 fold-change vs cycle 0 for the first, 0.816 ± 0.0443 fold-change vs cycle 0 for the second.

First: CTCATC
Second: GGGAAC
The binding signal of the first is higher: 1.06 ± 0.0243 fold-change vs cycle 0 for the first, 0.653 ± 0.041 fold-change vs cycle 0 for the second.

GTATCA and AACATC are within error of each other in binding signal: 1.38 ± 0.0408 fold-change vs cycle 0 for the first, 1.34 ± 0.101 fold-change vs cycle 0 for the second.

ATCAGG and AGGTCA are within error of each other in binding signal: 1 ± 0.0437 fold-change vs cycle 0 for the first, 0.972 ± 0.0353 fold-change vs cycle 0 for the second.

ACCTGC and CCGTAG are the same in binding signal: 0.516 ± 0.075 fold-change vs cycle 0 for the first, 0.516 ± 0.0548 fold-change vs cycle 0 for the second.

Going from AGAGAG to CGTAAA, the binding signal falls from 1.14 ± 0.0249 fold-change vs cycle 0 to 1.05 ± 0.0379 fold-change vs cycle 0.

First: TGGACA
Second: ACGACA
The binding signal of the first is higher: 0.847 ± 0.0377 fold-change vs cycle 0 for the first, 0.747 ± 0.0208 fold-change vs cycle 0 for the second.

Going from TCAGAA to TCTAAA, the binding signal rises from 1.28 ± 0.0614 fold-change vs cycle 0 to 1.67 ± 0.161 fold-change vs cycle 0.

Going from TGTACA to AAAATT, the binding signal rises from 1.26 ± 0.0338 fold-change vs cycle 0 to 1.94 ± 0.175 fold-change vs cycle 0.

Going from GCAGGA to ACTACG, the binding signal rises from 0.489 ± 0.0596 fold-change vs cycle 0 to 0.821 ± 0.0676 fold-change vs cycle 0.

First: AAGATC
Second: CCATAA
The binding signal of the first is higher: 1.44 ± 0.0439 fold-change vs cycle 0 for the first, 1.28 ± 0.051 fold-change vs cycle 0 for the second.

Compared with CGAACA, AGTTTC is higher in binding signal: 0.787 ± 0.0244 fold-change vs cycle 0 for the first, 1.3 ± 0.112 fold-change vs cycle 0 for the second.

CAATGA and CTCTAA are within error of each other in binding signal: 1.4 ± 0.0741 fold-change vs cycle 0 for the first, 1.36 ± 0.0965 fold-change vs cycle 0 for the second.

Going from GCAAGA to ACAATA, the binding signal rises from 0.825 ± 0.0528 fold-change vs cycle 0 to 1.71 ± 0.156 fold-change vs cycle 0.

Going from AGCACT to ATGAGA, the binding signal rises from 0.859 ± 0.0159 fold-change vs cycle 0 to 1.48 ± 0.107 fold-change vs cycle 0.

First: TAATGA
Second: TCCACA
The binding signal of the first is higher: 1.9 ± 0.22 fold-change vs cycle 0 for the first, 0.842 ± 0.0543 fold-change vs cycle 0 for the second.

Going from CCATTA to ACCTGA, the binding signal falls from 1.32 ± 0.097 fold-change vs cycle 0 to 1.02 ± 0.0552 fold-change vs cycle 0.
